# Experimental data: the supplement of paper PMC8728848
# The entries come from a sample that favours the strongest signals as a whole.
# What was measured:
# Experiment in all cases: glycan array binding signal (z-score within array); higher = stronger binding
# Conditions in all cases: glycan notation: IUPAC condensed, linker removed
# Glc(a1-4)Glc = target: Glc(a1-4)Glc
# Procedure, shortened: (§1)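 Arrays were curated from the Consortium for Functional Glycomics database, 3228 in total, and kept only where the protein sequence was available. Binding is expressed as a within-array Z-score. This score was averaged across arrays of the same protein sequence at different concentrations or buffers and across linkers, and negative values can be read as non-binding.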
# Glc(b1-4)Glc = target: Glc(b1-4)Glc
# Procedure, shortened: as §1
# GlcA(b1-6)Gal = target: GlcA(b1-6)Gal
# Procedure, shortened: as §1
# [1] = target: GlcA3S(b1-3)Gal(b1-4)GlcNAc(b1-2)Man
# Procedure, shortened: as §1
# [2] = target: GlcNAc(b1-2)Man(a1-3)[GlcNAc(b1-4)][GlcNAc(b1-2)Man(a1-6)]Man(b1-4)GlcNAc(b1-4)[Fuc(a1-6)]GlcNAc
# Procedure, shortened: as §1
# [3] = target: GlcNAc(b1-3)Gal(b1-4)GlcNAc(b1-3)Gal(b1-4)GlcNAc
# Procedure, shortened: as §1
# [4] = target: GlcNAc(b1-3)Gal(b1-4)GlcNAc(b1-3)Gal(b1-4)GlcNAc(b1-2)Man(a1-3)[GlcNAc(b1-3)Gal(b1-4)GlcNAc(b1-3)Gal(b1-4)GlcNAc(b1-2)Man(a1-6)]Man(b1-4)GlcNAc(b1-4)[Fuc(a1-6)]GlcNAc
# Procedure, shortened: as §1
# [5] = target: GlcNAc(b1-3)Gal(b1-4)GlcNAc(b1-3)Gal(b1-4)GlcNAc(b1-3)Gal(b1-4)GlcNAc(b1-2)Man(a1-3)[GlcNAc(b1-3)Gal(b1-4)GlcNAc(b1-3)Gal(b1-4)GlcNAc(b1-3)Gal(b1-4)GlcNAc(b1-2)Man(a1-6)]Man(b1-4)GlcNAc(b1-4)GlcNAc
# Procedure, shortened: as §1
# [6] = target: GlcNAc(b1-3)Gal(b1-4)GlcNAc(b1-3)Gal(b1-4)GlcNAc(b1-3)Gal(b1-4)GlcNAc(b1-3)Gal(b1-4)GlcNAc(b1-2)Man(a1-3)[GlcNAc(b1-3)Gal(b1-4)GlcNAc(b1-3)Gal(b1-4)GlcNAc(b1-3)Gal(b1-4)GlcNAc(b1-3)Gal(b1-4)GlcNAc(b1-2)Man(a1-6)]Man(b1-4)GlcNAc(b1-4)GlcNAc
# Procedure, shortened: as §1
# [7] = target: GlcNAc(b1-4)GlcNAc(b1-4)GlcNAc(b1-4)GlcNAc(b1-4)GlcNAc
# Procedure, shortened: as §1
# Man(a1-6)Man = target: Man(a1-6)Man
# Procedure, shortened: as §1
# [8] = target: Neu5Ac(a2-3)Gal(b1-3)GlcNAc
# Procedure, shortened: as §1
# [9] = target: Neu5Ac(a2-3)Gal(b1-4)GlcNAc(b1-2)Man
# Procedure, shortened: as §1
# [10] = target: Neu5Ac(a2-3)Gal(b1-4)GlcNAc(b1-3)Gal(b1-4)GlcNAc(b1-2)Man(a1-3)[Neu5Ac(a2-3)Gal(b1-4)GlcNAc(b1-3)Gal(b1-4)GlcNAc(b1-2)Man(a1-6)]Man(b1-4)GlcNAc(b1-4)GlcNAc
# Procedure, shortened: as §1
# [11] = target: Neu5Ac(a2-3)Gal(b1-4)GlcNAc(b1-3)Gal(b1-4)GlcNAc(b1-3)[Neu5Ac(a2-3)Gal(b1-4)GlcNAc(b1-3)Gal(b1-4)GlcNAc(b1-6)]GalNAc
# Procedure, shortened: as §1
# [12] = target: Neu5Ac(a2-3)Gal(b1-4)[Fuc(a1-3)]GlcNAc(b1-2)Man
# Procedure, shortened: as §1
# [13] = target: Neu5Ac(a2-3)Gal(b1-4)[Fuc(a1-3)]GlcNAc(b1-6)[Neu5Ac(a2-3)Gal(b1-3)]GalNAc
# Procedure, shortened: as §1
# [14] = target: Neu5Ac(a2-3)Gal6S(b1-4)GlcNAc
# Procedure, shortened: as §1
# Neu5Ac(a2-3)GalNAc = target: Neu5Ac(a2-3)GalNAc
# Procedure, shortened: as §1
# [15] = target: Neu5Ac(a2-3)[Neu5Ac(a2-6)]GalNAc
# Procedure, shortened: as §1
# [16] = target: Neu5Ac(a2-6)Gal(b1-4)GlcNAc(b1-2)Man
# Procedure, shortened: as §1
# [17] = target: Neu5Ac(a2-6)Gal(b1-4)GlcNAc(b1-2)Man(a1-3)[Gal(b1-4)GlcNAc(b1-2)Man(a1-6)]Man(b1-4)GlcNAc(b1-4)GlcNAc
# Procedure, shortened: as §1
# [18] = target: Neu5Ac(a2-6)Gal(b1-4)GlcNAc(b1-3)Gal(b1-4)[Fuc(a1-3)]GlcNAc(b1-3)Gal(b1-4)[Fuc(a1-3)]GlcNAc
# Procedure, shortened: as §1
# [19] = target: Neu5Ac(a2-6)GalNAc(b1-4)GlcNAc6S
# Procedure, shortened: as §1
# [20] = target: Neu5Ac(a2-8)Neu5Ac(a2-8)Neu5Ac(a2-8)Neu5Ac(a2-3)[GalNAc(b1-4)]Gal(b1-4)Glc
# Procedure, shortened: as §1
# [21] = target: Neu5Gc(a2-3)Gal(b1-3)GlcNAc
# Procedure, shortened: as §1
# [22] = target: Neu5Gc(a2-3)Gal(b1-4)GlcNAc
# Procedure, shortened: as §1
# [23] = target: Neu5Gc(a2-3)Gal(b1-4)GlcNAc(b1-3)Gal(b1-4)GlcNAc(b1-2)Man(a1-3)[Neu5Gc(a2-3)Gal(b1-4)GlcNAc(b1-3)Gal(b1-4)GlcNAc(b1-2)Man(a1-6)]Man(b1-4)GlcNAc(b1-4)GlcNAc
# Procedure, shortened: as §1
binder,measurement,setting,value
Nc3LysM-2 (protein) AHVLQARQSVSCDFATAANTGDTCASFAAAWGITEAAFAKLNPGVSCPGNLIAGSEYCVIGTVSTGAPTTTKAATTSTTPPTTTTTTKATTLSTSTTSVSPTGPSPQMPSITSTCNKFYQVQSGDGCWSIEQAQGVSASDFMAWNKAVDAQCDNLWLGYYVCVGVKGGSSPPPTTTTKPASSSAPTPQMPNTVSNCKKFHKVVSGDGCWAIEQAAGISASDFAKWNPYVDAACDNLWLGYYVCIGV,glycan array binding signal (z-score),Glc(a1-4)Glc,-0.04
same,glycan array binding signal (z-score),Glc(b1-4)Glc,-1.11
same,glycan array binding signal (z-score),GlcA(b1-6)Gal,2.36
same,glycan array binding signal (z-score),[1],0.714
same,glycan array binding signal (z-score),[2],-0.543
same,glycan array binding signal (z-score),[3],0.247
same,glycan array binding signal (z-score),[4],3.4
same,glycan array binding signal (z-score),[5],-0.959
same,glycan array binding signal (z-score),[6],-0.307
same,glycan array binding signal (z-score),[7],3.61
same,glycan array binding signal (z-score),Man(a1-6)Man,0.852
same,glycan array binding signal (z-score),[8],0.767
same,glycan array binding signal (z-score),[9],0.06
same,glycan array binding signal (z-score),[10],4.26
same,glycan array binding signal (z-score),[11],-0.674
same,glycan array binding signal (z-score),[12],-0.075
same,glycan array binding signal (z-score),[13],2.08
same,glycan array binding signal (z-score),[14],-0.155
same,glycan array binding signal (z-score),Neu5Ac(a2-3)GalNAc,-1.24
same,glycan array binding signal (z-score),[15],0.668
same,glycan array binding signal (z-score),[16],0.422
same,glycan array binding signal (z-score),[17],-0.256
same,glycan array binding signal (z-score),[18],0.118
same,glycan array binding signal (z-score),[19],-2.04
same,glycan array binding signal (z-score),[20],0.938
same,glycan array binding signal (z-score),[21],0.959
same,glycan array binding signal (z-score),[22],-0.122
same,glycan array binding signal (z-score),[23],-0.459
